# Results published in PubChem BioAssay.
# Values without a mark were called inactive. The rule behind the calls is not given here.
# Biological target: Pantothenate synthetase (Mycobacterium tuberculosis (strain ATCC 25618 / H37Rv)) (UniProt P9WIL5)
# Assay: Coupled enzyme confirmation of inhibitors against recombinant Mtb PanC (AID 375);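 note: 0% = full reaction with vehicle and 100% = no enzyme background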
# Details: coupled enzyme assay; at 10 µM, stronger effect = higher value
# Sequence of Pantothenate synthetase (Mycobacterium tuberculosis (strain ATCC 25618 / H37Rv)) (P9WIL5 whole entry, looked up): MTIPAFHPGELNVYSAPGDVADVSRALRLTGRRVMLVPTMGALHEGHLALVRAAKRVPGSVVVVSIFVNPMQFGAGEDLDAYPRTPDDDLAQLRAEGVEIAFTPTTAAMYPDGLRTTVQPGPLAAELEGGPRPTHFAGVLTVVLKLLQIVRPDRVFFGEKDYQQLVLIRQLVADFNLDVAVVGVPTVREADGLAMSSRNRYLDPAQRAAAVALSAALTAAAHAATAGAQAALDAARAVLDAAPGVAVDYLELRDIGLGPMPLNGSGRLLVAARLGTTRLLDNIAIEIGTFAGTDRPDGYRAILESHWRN
row,SMILES,inhibition [%]
1,CCOc1ccc(Oc2nc(Nc3ccc(C)cc3)nc(N(C)C)n2)nn1,0
2,CCOC(=O)N1CCN(CC(=O)c2c(C)[nH]c3ccccc23)CC1,0
3,C=CCn1c(-c2cccs2)nc2nc3ccccc3nc21,0
4,O=C(Cc1cccs1)Nc1nnc(CCc2ccccc2)s1,0
5,Nc1nnc(-c2cccc(Cl)c2Cl)c(N)n1,2
6,CCCOC(=O)c1ccc(-c2c(C)noc2-c2ccc(OC)cc2O)o1,0
7,Cc1ccc(NC2=NCC(=O)N2c2ccc3c(c2)OCCO3)c(C)c1,7
8,Cc1cc2ccccc2c(=O)n1CC(=O)Nc1ccc2c(c1)OCO2,0
9,CCOC(=O)N1CCN(C(=O)CSc2nnc(-c3cc(OC)cc(OC)c3)o2)CC1,0
10,COc1ccc(NC(=O)CSc2nc3c(c(=O)n2-c2ccc(F)cc2)SCC3)c(OC)c1,0
11,Cc1csc(SCc2nc3sc4c(c3c(=O)[nH]2)CCC4)n1,0
12,Nc1ncnc2nc(SCCN3CCCCC3)[nH]c12,4
13,COC(=O)C1=C(C)NC(C)=C(C(=O)OC)C1c1ccccc1[N+](=O)[O-],0
14,Cc1csc2nc(CSc3ccc(Cl)cc3)cn12,0
15,Cc1cc(C)nc(N2CCCC(C(=O)Nc3nc4ccc(S(C)(=O)=O)cc4s3)C2)n1 (stereo not given),4
16,COc1ccccc1NC(=O)c1nnn(CC(=O)Nc2ccccc2)c1N,1
17,CCc1nnc(NC(=O)CSc2nnc(-c3ccc(OC)cc3)n2C)s1,0
18,COC(=O)Cn1c2ccccc2c2nc(C)sc21,0
19,O=C(NC1CCCCC1NC(=O)c1ccco1)c1ccco1 (stereo not given),0
20,CCOC(=O)N1CCN(C(=O)c2ccc3c(=O)n(Cc4ccc(OC)cc4)c(=S)[nH]c3c2)CC1,4

row,SMILES,inhibition [%]
1,Cc1ccc(-c2nn(C)c(=O)c3ccccc23)cc1S(=O)(=O)N1CCOCC1,9
2,CC1=C(C)C(=O)NC(Nc2nc(C)c3cc(C)cc(C)c3n2)N1 (stereo not given),0
3,Cc1n[nH]c(C)c1S(=O)(=O)N1CCCCCC1,0
4,COc1ccc(CNc2nc3nc(C)c(Cl)c(C)n3n2)cc1OC,6
5,CCOC(=O)C1CCN(C(c2cc3cc(C)cc(C)c3[nH]c2=O)c2nnnn2C2CCCCC2)CC1 (stereo not given),0
6,O=C(c1ccco1)N1CCN(c2cccc(Cl)c2)CC1,0
7,O=C(C1CCC1)N1CCc2cc(S(=O)(=O)N3CCc4ccccc4C3)ccc21,7
8,Cc1cccc(-n2ncc3c(NCc4ccccn4)ncnc32)c1,6
9,CCN(CC)S(=O)(=O)c1ccc(NC(=O)Cn2cnc3ccccc3c2=O)cc1,0
10,O=C(c1ccco1)N1CCN(/C(=N/S(=O)(=O)c2cccs2)c2ccccc2Cl)CC1,0
11,O=C(Nc1ccc(N2CCOCC2)cc1)C1CC1,0
12,CCc1nc(C)ccc1OCC(=O)O,3
13,CC1=C(C(N)=O)C(c2cccnc2)n2nc(SCc3ccccc3Cl)nc2N1 (stereo not given),0
14,CCC(Sc1nc2sc(C(=O)OC)c(C)c2c(=O)n1N)C(=O)NCC1CCCO1 (stereo not given),4
15,Cc1ccc(-n2nc(-c3cccs3)cc2C(=O)NCC2CCCO2)c(C)c1 (stereo not given),0
16,COc1ccc(S(=O)(=O)N2CCCC(C(=O)N3CCCCCC3)C2)cc1 (stereo not given),6
17,O=C1CC(c2ccccc2)NC(=O)N1 (stereo not given),0
18,CN(Cc1nc(-c2ccncc2)no1)S(=O)(=O)c1ccc(Br)cc1,2
19,Cc1nnc(SCc2ccccc2)n1N,0
20,CCOc1ccc(S(=O)(=O)n2c(C)nc3ccccc32)cc1,0
